KCNQ2 inh: KCNQ2 (rat) channel inhibition; 310,000 compounds, 1.1% hits; O88943; AID 2156; CHO-K1 KCNQ2, FluxOR thallium flux, 20 min; active compounds read low; B-score at 10 µM;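 active = fluorescence ratio B-score at most minus 3 library SDs, with starting brightness B-score within 2 library SDs, cut at about -5.5 in these data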
KCNQ2 pot: potentiators of rat KCNQ2 potassium channel. AID 2239. B-score at 10 µM. CHO-K1 KCNQ2, FluxOR thallium flux fluorescence; active compounds read high. O88943. 310,000 compounds, 0.54% hits;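 active = fluorescence ratio B-score at least 3 SD of library B-scores, with initial fluorescence B-score within 3 of them, cut at about 5.3 in these data; same plate scores as AID 2156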;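 note: B-score of peak minus minimum over baseline fluorescence ratio after K+ and Tl+ stimulus; positive B-score means potentiation of KCNQ2 with more thallium influx and brighter signal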
Kir21 confirm: confirmation of mouse Kir2.1 potassium channel inhibitors. Kir2.1-expressing cells, FluxOR thallium flux fluorescence; active compounds read low. 2,300 compounds, 41% hits. Tl flux remaining, % of negative control (active compounds read low), % at 10 µM. shares compounds with KCNQ2 pot;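 active = Primary-screen hit whose thallium flux fell at least 3 control SD below untreated wells in both duplicates, with normal baseline fluorescence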;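 note: 0% = blank wells without stimulus and 100% = stimulated no-compound controls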
HEK293 ctr: counter-screen for Kir2.1 inhibitors: effect in parental HEK293 cells | shares compounds with KCNQ2 pot | FluxOR thallium flux fluorescence; 0% = unstimulated blank wells | FluxOR signal as % of negative control (100 = no effect), % at 10 µM | 2,300 compounds, 19% hits;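 active = dye signal at least 3 control SD above or below untreated wells in both duplicates, raw fluorescence within 3, either direction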;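 note: percent is based on the flux ratio of peak minus minimum fluorescence over baseline F0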
CHO-K1 ctr: parental CHO-K1 activity in KCNQ2 potentiator counter-screen; shares compounds with KCNQ2 pot; parental CHO-K1 cells, FluxOR thallium flux fluorescence; zero = vehicle mean+3SD, 100% = vehicle-minus-blank window; activity increase over 3SD of controls, % at 10 µM; 1,200 compounds, 43% hits; AID 2282;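 active = signal rise of at least 3 SD above the untreated control mean, in both duplicate wells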;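 note: counter screen of KCNQ2 potentiator hits so any rise reflects channel-independent effects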
KCNQ1 sel pot: human KCNQ1 counter-target activity of KCNQ2 potentiators | shares compounds with KCNQ2 pot | CHO KCNQ1 stable, FluxOR thallium flux fluorescence; beyond 3SD, as % of vehicle-control signal | activation over 3SD threshold, % at 10 µM | 1,200 compounds, 28% hits | AID 2283;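 active = fluorescence ratio rise of at least 3 SD of vehicle wells above their mean, in both replicate wells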;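 note: 0% = vehicle mean plus 3 SD and 100% = vehicle minus unstimulated blank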
Target sequence (P51787 whole entry, looked up): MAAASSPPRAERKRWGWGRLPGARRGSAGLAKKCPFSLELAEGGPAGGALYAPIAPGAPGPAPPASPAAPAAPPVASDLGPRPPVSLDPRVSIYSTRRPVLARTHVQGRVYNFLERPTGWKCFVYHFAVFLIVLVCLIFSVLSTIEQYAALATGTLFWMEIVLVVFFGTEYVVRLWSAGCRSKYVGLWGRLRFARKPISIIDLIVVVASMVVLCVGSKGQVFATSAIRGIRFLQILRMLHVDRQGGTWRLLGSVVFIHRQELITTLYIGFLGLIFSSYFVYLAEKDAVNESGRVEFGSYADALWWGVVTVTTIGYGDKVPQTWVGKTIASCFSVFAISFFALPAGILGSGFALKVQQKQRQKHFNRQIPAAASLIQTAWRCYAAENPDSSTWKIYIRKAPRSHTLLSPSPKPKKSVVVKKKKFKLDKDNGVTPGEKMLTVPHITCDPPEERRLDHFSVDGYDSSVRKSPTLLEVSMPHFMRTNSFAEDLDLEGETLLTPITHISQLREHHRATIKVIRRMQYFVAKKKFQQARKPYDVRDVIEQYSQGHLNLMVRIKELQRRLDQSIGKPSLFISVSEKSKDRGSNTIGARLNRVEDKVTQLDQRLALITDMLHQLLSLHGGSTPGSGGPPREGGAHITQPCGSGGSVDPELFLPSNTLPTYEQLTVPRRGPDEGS
KCNQ2 pot confirm: rat KCNQ2 channel potentiator confirmation; shares compounds with KCNQ2 pot; CHO-KCNQ2 cells, FluxOR thallium flux fluorescence; potentiation, less the hit threshold, % at 10 µM; 1,200 compounds, 68% hits;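 active = fluorescence ratio rising 3 SD or more over the vehicle control mean in both replicates, plus primary screen hit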;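 note: peak minus minimum thallium fluorescence divided by baseline after K/Tl stimulus; 0% = vehicle mean plus 3 SD and 100% = vehicle minus unstimulated blank difference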
Kir2-1 sel: tests whether KCNQ2 potentiators also affect mouse Kir2.1. shares compounds with KCNQ2 pot. HEK293 Kir2.1, FluxOR thallium flux fluorescence. activity over 3SD threshold, % at 10 µM. 1,200 compounds, 2% hits. AID 2345;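 active = fluorescence ratio rise of at least 3 SD above the vehicle-control mean, seen in both replicates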;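 note: 0% = vehicle mean plus 3 SD and 100% = vehicle minus no-stimulus blank window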
KCNQ2 W236L MoA: rat KCNQ2 W236L mutant potentiation by KCNQ2 potentiators | shares compounds with KCNQ2 pot | AID 2558 | 940 compounds, 10% hits | current increase over 3SD of negative controls (%), active compounds read high, % at 25 µM | CHO KCNQ2-W236L, automated patch clamp current;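 active = current increase at least 3 SD of the untreated controls above them in both duplicate recordings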
* marks the source's active call; other numbers are inactive results; i = inactive; nt = no result shown. Rows were chosen to be rich in hits. Some 1.6% of all compounds tested hit in one or more screens of this group.

SMILES	KCNQ2 inh	KCNQ2 pot	Kir21 confirm	HEK293 ctr	CHO-K1 ctr	KCNQ1 sel pot	KCNQ2 pot confirm	Kir2-1 sel	others
O=C1OC(/C(=C\Nc2cc(Cl)ccc2O)[N+](=O)[O-])c2ccccc21 (configuration not stated)	i	nt	nt	nt	nt	nt	nt	nt
Cc1cc(C)c(NC(=O)CSc2nnnn2-c2cccnc2)c(C)c1	i	1.69	nt	nt	nt	nt	nt	nt
Cc1ccc(NC(=O)COc2ccccc2CNC(C)(C)CC(C)(C)C)cc1	i	nt	43.5%*	i	nt	nt	nt	nt
Cc1c(Cl)cccc1Nc1nc(NCCO)c2ccccc2n1	i	nt	35.0%*	i	nt	nt	nt	nt
COc1ccc(CCN2CC(C(=O)NCCc3ccccc3C(F)(F)F)CCC2=O)cc1 (configuration not stated)	i	nt	nt	nt	nt	nt	nt	nt
Fc1ccccc1CNCCC(Cc1ccccc1)c1ccc2c(c1)OCO2 (configuration not stated)	i	nt	39.5%*	77.0%*	nt	nt	nt	nt
CCN(CC)S(=O)(=O)c1ccc(C)c(NC(=O)COc2ccc(Cl)cc2Br)c1	i	0.05	nt	nt	nt	nt	nt	nt
O=S(=O)(O)c1ccc(N=Nc2ccccc2)cc1	i	0.12	nt	nt	nt	nt	nt	nt
COc1ccccc1C(=O)NNC(=O)C(=O)NC1CCCCC1	i	8.53*	i	321.0%*	-6.4	33.3*	41.8*	-17.8	KCNQ2 W236L MoA=i
S=c1[nH]nc(-c2cccs2)n1/N=C/c1cn(-c2ccccc2)nc1-c1cccs1	i	6.9*	i	i	-0.8	80.5*	-2.7	-34.1	KCNQ2 W236L MoA=i
COc1ccc(C2C(C#N)=C(N)N(c3sc4c(c3C#N)CCCC4)C3=C2C(=O)CC(C)(C)C3)cc1 (configuration not stated)	i	nt	nt	nt	nt	nt	nt	nt
CCOc1ccccc1-n1nnnc1SCC(=O)NCc1ccco1	i	1.21	nt	nt	nt	nt	nt	nt
COC(=O)c1c(NS(=O)(=O)Cc2ccccc2)sc2c1CCCC2	i	13*	i	235.5%*	109.5*	-4.4	45.2*	-39.0	KCNQ2 W236L MoA=i
O=[N+]([O-])c1ccc(NCCNS(=O)(=O)c2ccccc2)c(C(F)(F)F)c1	i	nt	i	i	nt	nt	nt	nt
O=C(O)c1cc(N/N=C/c2cccc3ccccc23)ccc1Cl	i	1.82	nt	nt	nt	nt	nt	nt
COc1ccc(-c2cc3nc4c(c(N5CCC6(CC5)OCCO6)n3n2)CCC4)cc1	i	nt	nt	nt	nt	nt	nt	nt
O=C(CSc1nc(O)cc(=O)n1-c1ccccc1)Nc1ccc2c3c(cccc13)CC2	i	3.26	nt	nt	nt	nt	nt	nt
O=C(Nc1ccncc1)c1cc(-c2cccc(Br)c2)nc2ccccc12	i	0.09	nt	nt	nt	nt	nt	nt
Cc1cccc(CS(=O)(=O)c2ncc(Cl)c(C(=O)Nc3nnc(C(C)C)s3)n2)c1	i	13.4*	nt	nt	-9.5	-5.7	98.7*	-64.2	KCNQ2 W236L MoA=49.0%*
O=C(Nc1cccc(-c2cccc(Cl)c2)c1)C1CCN(Cc2ccc(CO)o2)CC1	i	nt	63.0%*	i	nt	nt	nt	nt
O=S(=O)(c1ccccc1)N1CCCc2ccccc21	i	nt	64.0%*	i	nt	nt	nt	nt
CCOC(=O)C1CCCN(C(=O)CCCn2nnnc2CN2CCOCC2)C1 (configuration not stated)	i	0.01	nt	nt	nt	nt	nt	nt
CC(C)N(C(=O)COC(=O)[C@@H]1CC(O)CN1S(=O)(=O)c1ccc(C(C)(C)C)cc1)C(C)C (some centres not stated)	i	nt	nt	nt	nt	nt	nt	nt
CCOC(=O)C(C)Oc1ccc(OCc2ccccc2)cc1 (configuration not stated)	i	0.1	nt	nt	nt	nt	nt	nt
COc1ccc(OCCN(C)Cc2ccccc2)cc1	i	nt	nt	nt	nt	nt	nt	nt
SMILES	KCNQ2 inh	KCNQ2 pot	Kir21 confirm	HEK293 ctr	CHO-K1 ctr	KCNQ1 sel pot	KCNQ2 pot confirm	Kir2-1 sel	others
Cc1ccc(NC(=O)c2cc(-c3ccc(C)o3)nc3ccccc23)cc1	i	nt	nt	nt	nt	nt	nt	nt
O=C(CC12CC3CC(CC(C3)C1)C2)Nc1cccc2ncccc12	i	11.1*	i	i	-17.0	-15.5	45.0*	-27.9	KCNQ2 W236L MoA=i
Cc1ccc([C@@H]2[C@@H]3C(=O)N(C)C(=O)[C@@H]3[C@@H]3C(=O)Nc4ccccc4C(=O)N23)cc1	i	1.2	nt	nt	nt	nt	nt	nt
COc1cc(-c2nc3ccccn3c2NCC2CCCO2)ccc1O (configuration not stated)	i	0.81	nt	nt	nt	nt	nt	nt
O=C(Cn1ccc(C(F)(F)F)n1)N=Nc1c(O)[nH]c2ccccc12	i	nt	nt	nt	nt	nt	nt	nt
Cc1nn2c(NCCN(C)C)c3c(nc2c1-c1ccccc1)CCCC3	i	6.07*	nt	nt	-24.4	-13.4	-33.3	-63.8
O=C(COC(=O)c1ccc(Cl)nc1)Nc1nnc(-c2ccccc2)o1	i	1.76	nt	nt	nt	nt	nt	nt
CCN(CC)S(=O)(=O)c1ccc(N2CCOCC2)c(NC(=O)CCOc2ccccc2)c1	i	nt	nt	nt	nt	nt	nt	nt
O=C(Nc1ccccc1)C1=C(c2ccccc2)S(=O)(=O)CCS1(=O)=O	i	8.09*	i	i	-16.1	-21.6	3.7*	-38.8	KCNQ2 W236L MoA=3.5%*
CCc1ccc(NC(=O)CSc2nc(=O)n(CCCN(C)C)c3c2CCC3)cc1	i	nt	nt	nt	nt	nt	nt	nt
CCC(=O)NC(C)C(c1cccs1)N1CCN(c2ccccc2)CC1 (configuration not stated)	i	0.03	nt	nt	nt	nt	nt	nt
Cc1ccc(NC(=O)NCCSc2ccc(C)cc2)cc1	i	5.48*	i	i	-3.9	48.2*	-4.5	-26.2
COC(=O)c1cc(OC)c(OC)cc1NC(=O)c1cc(-c2ccccc2)nc2ccccc12	i	nt	nt	nt	nt	nt	nt	nt
O=c1onc(-c2ccc(Cl)cc2)n1Cc1ccc(F)cc1	i	nt	nt	nt	nt	nt	nt	nt
CC(c1ccccc1)n1c(N2CCN(C)CC2)nc2c1c(=O)[nH]c(=O)n2C (configuration not stated)	i	1.23	nt	nt	nt	nt	nt	nt
CCCCN(C)CCNC(=O)CCNC(=O)Cn1ccc2ccccc2c1=O	i	0.1	nt	nt	nt	nt	nt	nt
CC(C)[C@H](NC(=O)N1CCn2c1nc1ccccc12)C(=O)NCc1ccc(F)cc1	i	nt	nt	nt	nt	nt	nt	nt
CC(=O)Nc1ccc(N2C(=O)CC(Sc3nc(C)cc(C)n3)C2=O)cc1 (configuration not stated)	i	nt	nt	nt	nt	nt	nt	nt
O=c1[nH]c(C(Cl)(Cl)Cl)nc2ccc3ccccc3c12	i	6.63*	i	174.5%*	-18.4	38.3*	5.6*	-18.9	KCNQ2 W236L MoA=i
Cc1ccc(NC(=S)NCCSc2ccc(Cl)cc2)cc1	i	3.24	nt	nt	nt	nt	nt	nt

Screening data (PubChem BioAssay)
